Data: PubChem BioAssay AID504321 (NMMLSC, 2011)

Assay: yeast MEP2-GFP fusion level changes, TOR pathway – flow cytometry, third cherry pick, S. cerevisiae, confirmation (AID 504321);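 note: median per-cell GFP fluorescence by flow cytometry across all yeast cells; ratio of sample to DMSO median GFP so 100% equals the DMSO level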
Conditions: S. cerevisiae MEP2-GFP strain, 3 h, at 10 µM, hits give high values;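 active = GFP response vs DMSO above 150% with enough events counted; inconclusive = fewer than 70 events counted for a yeast strain; inactive = the rest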

GFP response vs DMSO, inactive:
CN(C)CCCNc1cc(O)c2ncccc2c1 118%, Cc1ccc(-c2cc(C(F)F)nc(S(C)(=O)=O)n2)cc1 121%, Cc1cc(C)c2ccc(N)nc2c1O 108%, COc1ccccc1-c1cc(C(F)(F)F)nc(S(=O)(=O)CCCC(=O)NC(C)C)n1 110%, OCc1ccc(O)c2ncccc12 99%, Cc1ccc2nc(-c3ccc(NC(=O)c4cccnc4)cc3)oc2c1 114%, CN1CCN(C(=O)c2cc(COc3ccc(F)cc3Cl)on2)CC1c1ccccc1 (stereo not given) 101%, Cc1nc2c(O)cccc2cc1CO 103%, C/C(=C\C(=O)c1ccc(Cl)cc1)Nc1ccc(Br)cc1 105%, Nc1c(O)ccc2c1C(=O)c1ccccc1C2=O 105%, O=C(Nc1cccc2ccccc12)ON=C1CCCCC1 121%, Nc1cccc2c1C(=O)c1ccc(Cl)cc1C2=O 116%, CC(=O)Nn1cnc2c(c1=O)C1(CCCC1)Cc1ccccc1-2 105%, C=CCNc1nc(N)c([N+](=O)[O-])c(Nc2cccc(Cl)c2)n1 108%, COc1ccc(N/C(C)=C/C(=O)c2ccccc2)cc1 103%, Nc1ccc(O)c2c1C(=O)c1ccccc1C2=O 112%, COc1cccc(OCc2cc(C(=O)N3CCN(C)C(c4ccccc4)C3)no2)c1 (stereo not given) 108%, CC(=O)Nc1ccc(-c2nc3ccccc3o2)cc1 110%, COc1ccccc1Nc1nc(NCCO)nc(N)c1[N+](=O)[O-] 105%, CCC(C)Nc1nc(N)c([N+](=O)[O-])c(Nc2ccccc2OC)n1 (stereo not given) 114%
